# Assay results from PubChem BioAssay.
# “And” between values parts separate entries of the source, which are not always exact repeats. Equal values may be shown once. For part of these data: Entries with a potency or affinity are not part of this list. The source made the active and inactive calls. Cut-off read from the data, not from the text of the source, unless noted: active = parasite load remaining mostly below about 12% (no sharp cut-off); inactive = mostly above about 10%. Square brackets hold non-standard residues; d marks the D form. Peptide text beside a SMILES is read from it. Orn = NCCC[CH](N)C(=O)O
# Experiments:
# [1] = blockers of polyQ-driven CASP3 activation – cell-based (AID 1583); settings: polyglutamine-induced caspase-3 activation, cell assay; stronger effect = higher value;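 tested at 10 µM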
# [2] = yeast 75Q aggregation reduction – 75Q-TubU reporter (AID 1593); settings: Yeast 75Q polyglutamine aggregation reporter
# [3] = restoration of touch response, mutant HTT neurons – whole organism, C. elegans mechanosensory neurons, N-terminal huntingtin (AID 1599); settings: C. elegans polyQ-huntingtin mechanosensory neurons, stronger effect = higher value
# [4] = blockers of cytochrome c efflux from mitochondria – biochemical, purified mitochondria (AID 1603); settings: stronger effect = lower value;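 note: mouse liver mitochondria challenged with calcium chloride; signal normalized to the plate average as 100%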
# [5] = polyglutamine aggregate formation blockers (AID 1604); settings: polyglutamine-induced protein aggregation inhibition assay; stronger effect = higher value; tested at 2.5 µM
# [6] = glutamate transport activators, MN-1 cells, MN-1 cell line (AID 1612); settings: MN-1 motor neuron cells, stronger effect = higher value;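 note: tested at 1 µM final; 0% = mean of DMSO vehicle wells on each plate; positive means more glutamate uptake than control and negative means less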
# [7] = GFP-Q80 aggregate reduction, neuronal-like cells, cell-based, NGF-treated PC12, GFPQ80 (AID 1614); settings: PC12 NGF-treated GFP-polyQ80 inclusion reduction;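 note: lower means fewer inclusions and 0 means no inclusions at all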
# [8] = 75Q-TubH aggregate inhibition, S. cerevisiae, yeast (AID 1616); settings: S. cerevisiae 75Q-TubH polyglutamine aggregation suppression; stronger effect = higher value
# [9] = P. berghei load reduction in hepatocytes – cell-based, HepG2, luciferase luminescence, HepG2 viability, primary screen (AID 624349);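 note: 100% = mean of DMSO negative control wells on the same plate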; settings: P. berghei liver stage in HepG2, luciferase luminescence, concentration not given here; parasite load remaining: stronger effect = lower value; viability: measured here: HepG2 viability without parasites
# [10] = EMT-state selective cytotoxicity in co-culture – imaging, PC-3E GFP, TEM4-18 mCherry, primary screen (AID 1345086;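 active = compounds killing one labelled cell type while sparing the other, by normalised counts and ratio limits, not self-fluorescent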;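 for all read-outs here: cells exposed to compound for 72 h before imaging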;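 for red/green cell ratio (normalised): normalised mesenchymal count divided by normalised epithelial count so high means epithelial killing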); settings: PC-3E GFP / TEM4-18 mCherry co-culture, imaging cell counts, at 1 µM; for red/green cell ratio (normalised): actives lie on both sides, counts scaled to control wells, 1 = unselective
# [11] = viability loss with induced miR-34 in A549 – imaging, A549 dox-inducible miR-34, nuclei and caspase counts, primary screen (AID 1347080;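 active = compounds whose cell count with miR-34 switched on is under 0.7 times the count with it off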); settings: A549 miR-34 inducible, Hoechst nuclei count, 48 h
# [12] = compounds altering viability of human ES cells (AID 493140; call rule not given here;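 note: cells exposed to compounds for four days before counting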); settings: human embryonic stem cell survival screen; stronger effect = higher value
# [13] = measured here: epithelial PC-3E GFP cell survival
# [14] = measured here: mesenchymal TEM4-18 mCherry cell survival
# [15] = stronger effect = lower value, cell number ratio, induced over uninduced
# [16] = measured here: relative caspase fold change +Dox/-Dox
# [17] = measured here: total cells with miR-34 induction, stronger effect = lower value
# [18] = measured here: total cells without miR-34 induction
SMILES,inhibition [1] [%],score [2],rescue above control [3],cytochrome c release ratio [4],inhibition of aggregation [5] [%],glutamate uptake change [6] [%],inclusion score [7],aggregation suppression score [8],parasite load remaining [9],viability [9],red/green cell ratio (normalised) [10],"normalised cell number [10, 13]","normalised cell number [10, 14]","fold change [11, 15]","fold change [11, 16]","cell count [11, 17]","cell count [11, 18]",survival [12]
C[C@]12C=CC(=O)C=C1CCC1C2C(=O)C[C@@]2(C)C1CC[C@]2(O)C(=O)CO (stereo partly specified),10.6,1.16,5.79,0.79,-17.6,-8.9,2,1.29,71.9% (inactive) and 35.5% (inactive),73% and 91%,1.16 (inactive),0.94,1.1,0.854 (inactive),2.55,10500,12300,
CN1CCN(CCC=C2c3ccccc3Sc3ccc(S(=O)(=O)N(C)C)cc32)CC1,35.1,0.75,18.8,2.01,76,-21.1,,0.481,192% (inactive) and 47.1% (inactive),71.3% and 85.4%,1.07 (inactive),0.83,0.89,0.878 (inactive),3.25,9700,11100,
C[C@H](CCC(=O)O)[C@H]1CCC2C3C(CC[C@@]21C)[C@@]1(C)CC[C@@H](O)C[C@H]1C[C@H]3O (stereo partly specified),13.5,-0.55,-0.69,0.92,21.1,-19.3,,0.165,96.5% (inactive) and 33.9% (inactive),70.7% and 87%,1.27 (inactive),0.99,1.25,0.893 (inactive),3.03,10800,12100,
CC12CCC3C(=CCc4cc(O)ccc43)C1CCC2=O (stereo unspecified),-18.1,0.86,0.8,0.66,84.7,1.39,,0.518,112% (inactive) and 14% (inactive),72.6% and 110%,1.28 (inactive),1.14,1.45,0.897 (inactive),0.851,11100,12400,
COc1cc([C@@H]2c3cc4c(cc3C(O[C@@H]3O[C@@H]5CO[C@@H](c6cccs6)OC5[C@H](O)[C@H]3O)C3COC(=O)[C@@H]32)OCO4)cc(OC)c1O (stereo partly specified),,,,,,,,,111% (inactive) and 83.3% (inactive),75.6% and 112%,1.33 (inactive),0.27,0.36,0.795 (inactive),3.39,3270,4110,
CC(C)CCCC(C)[C@H]1CCC2C3CC=C4C[C@@H](O)CC[C@]4(C)C3CC[C@@]21C (stereo partly specified),,,,,,,,,39.9% (inactive),101%,1.04 (inactive),1.14,1.19,0.96 (inactive),2.49,12300,12900,
CC(=O)Nc1cc2ccccc2oc1=O,,,,,,,,,90.5% (inactive),77.8%,0.74 (inactive),1.29,0.95,0.955 (inactive),0.792,8640,9040,3.5 (inactive)
CC(C)CC1NC(=O)C(CCCN)NC(=O)C(C(C)C)NC(=O)C(Cc2ccc(O)cc2)NC(=O)C(CCC(=O)O)NC(=O)C(CC(=O)O)NC(=O)C(Cc2ccccc2)NC(=O)C(Cc2ccccc2)NC(=O)C2CCCN2C(=O)C(Cc2ccccc2)NC1=O (stereo unspecified) (cyclo(DEYV[Orn]LFPFF); configuration not given here),,,,,,,,,7.69% (inactive) and 0.08% (inactive),49.2% and 36.8%,0.75 (inactive),0.47,0.35,1.12 (inactive),0.824,1510,1350,
C=C1CC[C@H](O)C/C1=C/C=C1\CCCC2(C)C1CCC2C(C)CCCC(C)C (stereo partly specified),,,,,,,,,36.2% (inactive),104%,1.03 (inactive),1.11,1.14,0.909 (inactive),2.89,11700,12900,
CCCCC/C=C/CCC(=O)N[C@H]1[C@H](Oc2c3cc4cc2Oc2ccc(cc2Cl)[C@@H](O[C@@H]2O[C@H](CO)[C@@H](O)[C@H](O)[C@H]2NC(C)=O)[C@@H]2NC(=O)[C@H](NC(=O)[C@@H]4NC(=O)[C@H]4NC(=O)C(Cc5ccc(c(Cl)c5)O3)NC(=O)[C@H](N)c3ccc(O)c(c3)Oc3cc(O)cc4c3)c3ccc(O)c(c3)-c3c(OC4O[C@H](CO)[C@@H](O)[C@H](O)[C@@H]4O)cc(O)cc3[C@@H](C(=O)O)NC2=O)O[C@H](CO)[C@@H](O)[C@@H]1O (stereo partly specified),,,,,,,,,146% (inactive),99.2%,1.02 (inactive),0.94,0.96,0.918 (inactive),5.67,12100,13200,
Cc1nc(N)cc(C[n+]2csc(CCO)c2C)n1,,,,,,,,,58.2% (inactive),97.3%,0.91 (inactive),0.96,0.87,0.946 (inactive),4.78,12800,13500,
COc1cc([C@@H]2c3cc4c(cc3C(OC3O[C@@H]5COC(C)O[C@H]5[C@H](O)[C@H]3O)C3COC(=O)[C@@H]32)OCO4)cc(OC)c1O (stereo partly specified),,,,,,,,,116% (inactive) and 63.3% (inactive),71.1% and 87.6%,0.85 (inactive),0.36,0.31,0.832 (inactive),1.86,3220,3870,
CCCCCC(O)C1C(=O)OC(C)C(O)/C=C/C=C/C=C/C=C/C=C(\C)C(O)CC(O)CC(O)CC(O)CC(O)CC(O)CC1O (stereo unspecified),,,,,,,,,18% (inactive),94.9%,1.13 (inactive),0.84,0.95,0.935 (inactive),2.39,11500,12300,
CC(C)(C)NCC(O)COc1cccc2c1CCCC2=O (stereo unspecified),,,,,,,,,76.4% (inactive),103%,1.02 (inactive),1.01,1.03,0.83 (inactive),2.71,11300,13600,
